Assay outcomes from PubChem BioAssay.
An excerpt weighted towards active compounds, which were near 2.5% of everything screened.
GRK2 aptamer HTS: compounds blocking aptamer binding on GRK2 – biochemical, human GRK2, bead flow cytometry, HTS, primary screen; AID 488847, 2010; 330,000 tested, 0.59% active; Beta-adrenergic receptor kinase 1 (Homo sapiens), P25098; inhibition of aptamer binding, % at 10 µM; FAM-aptamer displacement from GRK2;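 active means inhibition of aptamer binding above 40%, roughly 3 SD of noise, on plates passing a quality check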;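 further: median bead fluorescence of bound FAM aptamer so fluorescent compounds give negative values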
MEKK3 PB1 HTS: modulators of MEKK3-MEK5 PB1 binding, primary screen, biochemical, wildtype MEKK3, multiplex bead flow cytometry, Alexa488-MEK5; Mitogen-activated protein kinase kinase kinase 3 (Homo sapiens), Q99759; bead-based flow cytometry, Alexa488-MEK5 binding to MEKK3; actives lie on both sides; 0 = blocked by unlabeled MEK5, 100 = vehicle; binding response (% of control), % at 10 µM; 290,000 tested, 1.4% active; AID 1529, 2009;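 active means binding response more than 3 SD above or below the average of its plate-row segment, actives on both sides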;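 further: Alexa488 bead fluorescence after subtracting the streptavidin-only scavenger bead signal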
Target sequence (Q99759 whole entry, looked up): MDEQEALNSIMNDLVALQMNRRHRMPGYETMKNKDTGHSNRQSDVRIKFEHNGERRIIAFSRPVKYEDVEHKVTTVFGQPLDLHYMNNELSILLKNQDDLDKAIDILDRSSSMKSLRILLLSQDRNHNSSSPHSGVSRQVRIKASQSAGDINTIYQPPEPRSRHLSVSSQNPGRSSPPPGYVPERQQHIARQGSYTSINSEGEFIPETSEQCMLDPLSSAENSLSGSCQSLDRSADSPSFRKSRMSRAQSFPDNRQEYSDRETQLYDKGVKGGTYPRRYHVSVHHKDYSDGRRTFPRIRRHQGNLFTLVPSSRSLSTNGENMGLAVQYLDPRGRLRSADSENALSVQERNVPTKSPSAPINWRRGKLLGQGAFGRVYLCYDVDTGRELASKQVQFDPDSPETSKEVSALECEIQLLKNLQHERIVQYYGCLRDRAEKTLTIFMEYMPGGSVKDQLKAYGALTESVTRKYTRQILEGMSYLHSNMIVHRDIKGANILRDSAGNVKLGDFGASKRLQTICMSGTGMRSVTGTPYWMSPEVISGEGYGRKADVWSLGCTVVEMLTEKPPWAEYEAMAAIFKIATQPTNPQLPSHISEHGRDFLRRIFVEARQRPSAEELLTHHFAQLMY
MEKK2 WT-MEK5: modulators of MEK5 binding to wildtype MEKK2, primary screen, biochemical, multiplex bead flow cytometry, Alexa488-MEK5 | 290,000 tested, 1.1% active | Mitogen-activated protein kinase kinase kinase 2 (Homo sapiens), Q9Y2U5 | binding response (% of control), % at 10 µM | Alexa488-MEK5 binding to MEKK2 WT; actives lie on both sides | AID 1531, 2009; in the data active means binding response below about 67% or above about 130%
MEKK2mut PB1 HTS: MEK5 binding signal on mutant MEKK2 PB1, primary screen, biochemical, multiplex bead flow cytometry, Alexa488-MEK5. Alexa488-MEK5 binding to MEKK2 mutant. percent response, % at 10 µM. 290,000 tested, 0.35% active. AID 1530, 2009; in the data active means percent response above about 24%, passing the limit was not always enough
MEKK2wt confirm: modulators of MEK5 binding to wildtype MEKK2, confirmation, biochemical, single concentration, multiplex bead flow cytometry; Alexa488-MEK5 binding to MEKK2 WT; actives lie on both sides; binding response (% of control), % at 10 µM; 5,900 tested, 2.4% active; shares compounds with MEKK3 PB1 HTS; in the data active means binding response below about 16% or above about 210%; inactive means in between
MEKK2mut confirm: mutant MEKK2 PB1-MEK5 binding signal retest – biochemical, single concentration, multiplex bead flow cytometry, confirmation | shares compounds with MEKK3 PB1 HTS | Alexa488-MEK5 binding to MEKK2 mutant | percent response, % at 10 µM | 5,900 tested, 2% active | AID 1893, 2009; in the data active means percent response mostly above about 71%, no sharp cut-off; inactive means mostly below about 38%;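 further: higher means compound restores mutant binding toward wildtype level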
MEKK3-MEK5 inh: MEKK3 wild-type PB1 binding to MEK5, inhibitors, confirmation, biochemical, bead multiplex flow cytometry, single concentration, wildtype | shares compounds with MEKK3 PB1 HTS | 5,900 tested, 1.8% active | AID 1894, 2009 | Alexa488-MEK5 binding to MEKK3; stronger effect = lower value | binding response (% of control), % at 10 µM;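 active means binding response below 72% of control, or above a set upper limit, though filed actives all read lower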
Each line names hits and unclear results; the compound was inactive in the other large screens (follow-up assays come after a bar, where shown); [ ] = dose if it differs, or a comment.

Cc1ccc(S(=O)(=O)N2CCCCC2)cc1NC(=O)CSc1nncn1-c1ccccc1	MEKK2mut PB1 HTS 107 (no result: MEKK2 WT-MEK5) | MEKK2wt confirm inactive | MEKK2mut confirm inactive | MEKK3-MEK5 inh inactive
Cc1nn2c(N)csc2nc1=O	MEKK3 PB1 HTS 62[inhibitor], MEKK2 WT-MEK5 69[inhibitor] | MEKK2wt confirm inactive | MEKK2mut confirm inactive | MEKK3-MEK5 inh 51
Cc1cc(C)cc(-c2nnc(SCC(=O)c3ccc4c(c3)OCCO4)o2)c1	none
CN(C)c1ccc(/C=N\Nc2nc(-c3ccccc3)cc(=O)[nH]2)cc1	MEKK3 PB1 HTS 59.0[inhibitor] | MEKK2wt confirm inactive | MEKK2mut confirm inactive | MEKK3-MEK5 inh inactive
COc1ccc(C(=O)N2CC3(CC(c4cccc(NC(=O)CC(c5ccccc5)c5ccccc5)c4)=NO3)C[C@H]2C(N)=O)cc1 (stereo not given in full)	none
COc1ccc(-c2cc(-n3c(C(F)(F)F)nc4ccccc43)n(CCC#N)n2)cc1	MEKK3 PB1 HTS 82.0[inhibitor] | MEKK2wt confirm inactive | MEKK2mut confirm inactive | MEKK3-MEK5 inh inactive
Cc1ccc(C)c(S(=O)(=O)N2CCN(C(=O)c3cncc(Br)c3)CC2)c1	none
CC(=O)NC1C(=O)N(CCN2CCOCC2)c2ccc(C)cc21 (stereo not given)	none
Cc1ccc(NS(=O)(=O)c2cc3c4c(cccc4c2)C(=O)NC3=O)cc1C	none
COCc1nnc(NS(=O)(=O)c2ccccc2)s1	none
O=C(CSc1nc2c(sc3ccccc32)c(=O)n1Cc1ccco1)NCC1CCCO1 (stereo not given)	MEKK3 PB1 HTS 2.0[inhibitor], MEKK2 WT-MEK5 3.0[inhibitor] | MEKK2wt confirm inactive | MEKK2mut confirm inactive | MEKK3-MEK5 inh inactive
CCN(CC)S(=O)(=O)c1cccc(NC(=O)CC2CCCC2)c1	none
CCN(CC)CCCNc1ncnc2ccccc12	none
N#C/C(=C\C1=C(N2CCOCC2)C(=C\c2ccc(Cl)cc2)/CC1)C(=O)Nc1ccccc1F	MEKK3 PB1 HTS 7.0[inhibitor] (no result: MEKK2 WT-MEK5) | MEKK2wt confirm inactive | MEKK2mut confirm inactive | MEKK3-MEK5 inh inactive
Cc1nc(P(=O)(c2ccccc2)c2ccccc2)c(N2CCOCC2)o1	MEKK3 PB1 HTS 131 | MEKK2wt confirm inactive | MEKK2mut confirm inactive | MEKK3-MEK5 inh inactive
Cc1ccc(C(=O)/C=C/c2ccc(-c3ccc(C)cc3)o2)cc1	none
O=C(NC(=O)c1ccccc1)Nc1ccc(Cl)cn1	none
C=CCn1c(-c2ccccc2)c[nH]c1=S	MEKK3 PB1 HTS 124.0 | MEKK2wt confirm inactive | MEKK2mut confirm inactive | MEKK3-MEK5 inh inactive
CN(C)/C=N/c1nc2nccc(-c3ccccc3)n2n1	MEKK3 PB1 HTS 47[inhibitor] | MEKK2wt confirm inactive | MEKK2mut confirm inactive | MEKK3-MEK5 inh inactive
C/C(=N\NC(=O)c1ccc(Cl)c(S(=O)(=O)Nc2ccccc2Cl)c1)c1ccncc1	MEKK3 PB1 HTS 145 | MEKK2wt confirm inactive | MEKK2mut confirm inactive | MEKK3-MEK5 inh inactive
COC(=O)C1=C(C)N(Cc2ccccc2)C(=NCc2ccccc2)N[C@H]1c1ccccc1	none (no result: MEKK3 PB1 HTS, MEKK2 WT-MEK5, MEKK2mut PB1 HTS)
Cc1ccc(N2C(=O)C3C(c4ccccc4)N4CCCN4C3(C)C2=O)cc1 (stereo not given)	MEKK3 PB1 HTS 66[inhibitor] | MEKK2wt confirm inactive | MEKK2mut confirm inactive | MEKK3-MEK5 inh inactive
Cc1ccc(CCN2CC(C(=O)NCCN3CCCCCC3)CC2=O)cc1 (stereo not given)	MEKK2 WT-MEK5 161, MEKK2mut PB1 HTS 62 | MEKK2wt confirm inactive | MEKK2mut confirm 72 | MEKK3-MEK5 inh inactive
CCN(CC)c1ccc(C(=O)NC(=S)N2CCN(Cc3ccc4c(c3)OCO4)CC2)cc1	MEKK3 PB1 HTS 145 | MEKK2wt confirm inactive | MEKK2mut confirm inactive | MEKK3-MEK5 inh inactive
Cc1cc(Cn2nnc3ccccc32)c(O)c(C(C)(C)C)c1	none (no result: MEKK3 PB1 HTS, MEKK2 WT-MEK5, MEKK2mut PB1 HTS)
CCOCCCNC(=O)Cn1cnc2sc(C)c(S(=O)(=O)N3CCN(c4ncccn4)CC3)c2c1=O	none
COc1cc(CNC(C)c2ccccc2)cc(Br)c1OCc1ccc(F)cc1 (stereo not given)	MEKK2 WT-MEK5 223 | MEKK2wt confirm inactive | MEKK2mut confirm inactive | MEKK3-MEK5 inh inactive
O=C(Cc1coc2ccc3ccccc3c12)NC1CCCc2ccccc21 (stereo not given)	MEKK3 PB1 HTS 135 | MEKK2wt confirm inactive | MEKK2mut confirm inactive | MEKK3-MEK5 inh inactive
COCCNC(=O)CN(Cc1ccccc1)C(=O)CCC(=O)Nc1nccs1	none
Cc1ccc(OCCCCN2CCc3ccccc3C2)c(C)c1	MEKK2 WT-MEK5 139 | MEKK2wt confirm inactive | MEKK2mut confirm inactive | MEKK3-MEK5 inh inactive
O=C(NNC(=O)c1c(F)cccc1F)c1ccccc1-n1cccc1	none
Cc1ccc(C(=O)NCC(=O)OC(C)C(=O)Nc2ccc(N(C)C)cc2)s1 (stereo not given)	MEKK3 PB1 HTS 49[inhibitor] | MEKK2wt confirm inactive | MEKK2mut confirm inactive | MEKK3-MEK5 inh inactive
COc1ccc(OC)c(CNn2c(-c3cccc(C)c3)nc3ccccc3c2=O)c1	MEKK3 PB1 HTS 1.0[inhibitor], MEKK2 WT-MEK5 0.0[inhibitor] | MEKK2wt confirm inactive | MEKK2mut confirm inactive | MEKK3-MEK5 inh inactive
S=C(NCC1CCCO1)Nc1ccc(Cl)cc1 (stereo not given)	MEKK3 PB1 HTS 141 | MEKK2wt confirm inactive | MEKK2mut confirm inactive | MEKK3-MEK5 inh inactive
CC(C)CCN1CC(C(=O)NCc2ccc(F)cc2)CC1=O (stereo not given)	none
COc1ccc(C2=NOC(C(=O)Nc3c(C)n(C)n(-c4ccccc4)c3=O)C2)cc1 (stereo not given)	none
O=C(NC(=S)N1CCCC1)c1cccc([N+](=O)[O-])c1	none
O=S(=O)(NCc1cccnc1)c1ccc(Cl)cc1	none (no result: GRK2 aptamer HTS)
Cc1ccc(OCCn2ccnc2)c([N+](=O)[O-])c1	MEKK2 WT-MEK5 136 | MEKK2wt confirm inactive | MEKK2mut confirm inactive | MEKK3-MEK5 inh inactive
CCCCCCCCCCn1c2c(c(=N)c3c1CCC3)CCC2	MEKK2 WT-MEK5 140 | MEKK2wt confirm inactive | MEKK2mut confirm inactive | MEKK3-MEK5 inh inactive
CCN1C(=O)[C@H]2[C@H]3CN=C(SCC(=O)c4ccccc4)N3[C@@](CC)(C(=O)OC)[C@H]2C1=O	none (no result: MEKK3 PB1 HTS, MEKK2 WT-MEK5, MEKK2mut PB1 HTS)
CNc1nc(Cl)c(SC)c(NC2CCCCC2)n1	MEKK3 PB1 HTS 148 | MEKK2wt confirm inactive | MEKK2mut confirm inactive | MEKK3-MEK5 inh inactive
